Consider 24 compounds from PMC4336329 (PLoS ONE, 2015).

Structures are written as SMILES. About 14,000 (4.5%) of roughly 310,000 compounds showed an effect of 50% or more. Effects have a minus sign here. The sample as a whole holds a higher share of strong results than the screen did.
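Further: peak tail current of the secondary pulse compared with the same well before compound.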

The target of this experiment is human ether-à-go-go-related gene (hERG) potassium channel (human, UniProt Q12809). Nature of the experiment: primary screen, population patch clamp on CHO cells stably expressing hERG; higher = less effect of the substance.
Sequence of human ether-à-go-go-related gene (hERG) potassium channel (Q12809 whole entry, looked up): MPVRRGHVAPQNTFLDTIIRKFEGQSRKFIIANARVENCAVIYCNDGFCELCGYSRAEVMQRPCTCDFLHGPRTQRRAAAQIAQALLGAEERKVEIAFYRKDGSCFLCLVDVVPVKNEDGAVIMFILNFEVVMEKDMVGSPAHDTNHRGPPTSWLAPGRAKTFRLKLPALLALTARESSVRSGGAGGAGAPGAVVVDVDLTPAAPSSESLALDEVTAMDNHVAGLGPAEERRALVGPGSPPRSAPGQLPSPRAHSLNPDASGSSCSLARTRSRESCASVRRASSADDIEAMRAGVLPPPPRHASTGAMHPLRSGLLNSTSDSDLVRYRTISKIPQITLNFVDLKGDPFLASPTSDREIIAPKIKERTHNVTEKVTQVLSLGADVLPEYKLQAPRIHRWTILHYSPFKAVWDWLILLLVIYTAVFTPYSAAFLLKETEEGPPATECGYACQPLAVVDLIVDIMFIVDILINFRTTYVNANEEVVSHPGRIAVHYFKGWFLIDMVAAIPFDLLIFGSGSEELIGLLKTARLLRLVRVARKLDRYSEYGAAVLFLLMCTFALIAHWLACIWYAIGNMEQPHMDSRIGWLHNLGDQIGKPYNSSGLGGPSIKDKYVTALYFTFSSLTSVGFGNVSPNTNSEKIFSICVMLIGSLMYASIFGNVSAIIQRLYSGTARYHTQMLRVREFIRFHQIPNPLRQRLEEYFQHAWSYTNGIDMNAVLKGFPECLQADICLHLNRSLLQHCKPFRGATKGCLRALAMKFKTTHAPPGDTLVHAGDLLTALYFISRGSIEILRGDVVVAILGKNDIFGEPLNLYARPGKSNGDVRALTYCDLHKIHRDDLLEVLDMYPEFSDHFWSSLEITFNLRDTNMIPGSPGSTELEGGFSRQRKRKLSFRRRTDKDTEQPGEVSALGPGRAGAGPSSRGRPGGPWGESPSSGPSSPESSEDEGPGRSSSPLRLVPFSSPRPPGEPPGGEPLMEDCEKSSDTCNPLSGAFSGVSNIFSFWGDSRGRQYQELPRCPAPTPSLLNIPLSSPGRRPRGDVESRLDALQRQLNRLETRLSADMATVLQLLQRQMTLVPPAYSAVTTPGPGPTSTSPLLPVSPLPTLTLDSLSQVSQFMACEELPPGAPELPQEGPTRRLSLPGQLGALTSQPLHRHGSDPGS
On to `COC(=O)CSc1nnc(COc2cccc3ccccc23)o1`, for which the “hERG current change (%, negative = inhibition) at 10uM” value was 13.6%. Take `CC(C)(C)C(=O)NC(NC(=O)C(C)(C)C)c1ccc([N+](=O)[O-])cc1`: the “hERG current change (%, negative = inhibition) at 10uM” value was found to be 8.18%. Turning to `CCC(C)(C)NC(=O)C(C(C)C)N(CC1CCCO1)C(=O)CNS(=O)(=O)c1ccccc1` (stereo not drawn), the “hERG current change (%, negative = inhibition) at 10uM” value was -2.21%.

Turning to `NC(=O)CCC(=O)N1CCCC(C(=O)c2ccc(C(F)(F)F)cc2)C1` (stereo not drawn), the “hERG current change (%, negative = inhibition) at 10uM” value is listed as 1%. Regarding `CCN1CCCC1CNCC(O)COc1ccc(C(C)(C)C)cc1C.O=C(O)C(=O)O` (stereo not drawn), the “hERG current change (%, negative = inhibition) at 10uM” value is -54.4%.

On to `COc1ccc(CCN(C)CC(O)COc2ccc(C(C)=O)cc2OC)cc1OC` (stereo not drawn), for which the “hERG current change (%, negative = inhibition) at 10uM” value worked out at -21.6%.

`C/C(=N\NC(=O)C1(C)CC1(Br)Br)c1ccc(NC(=O)c2ccc(C)o2)cc1` (stereo not drawn): the “hERG current change (%, negative = inhibition) at 10uM” value is reported as -8.92%.

On to `Cc1ccccc1OCC(=O)Nc1cc(Cl)ccc1Oc1ccccc1`, for which the “hERG current change (%, negative = inhibition) at 10uM” value was 0.121%. The value for `O=C(Nc1ccc(F)cc1)OC1CN2CCC1CC2` (stereo not drawn) was -27.5%; that for `Cc1ccc(CNC(=O)C23CN(Cc4ccccc4)CC2C(c2ccc([N+](=O)[O-])cc2)=NO3)o1` (stereo not drawn) was -49.6%. With `O=C(CSc1ncn[nH]1)N1CCN(c2nnc(-c3ccccc3)c3ccccc23)CC1`, the “hERG current change (%, negative = inhibition) at 10uM” value is -0.967%. As to `CCCCCCn1c(N)c(C(=O)NCCN2CCOCC2)c2nc3ccccc3nc21`, the “hERG current change (%, negative = inhibition) at 10uM” value is recorded as -8.61%.

As for `CCOc1ccccc1CN1CCN(CC2CC2)CC1CCO` (stereo not drawn), the “hERG current change (%, negative = inhibition) at 10uM” value is -2.67%.

On to `COCC1CCCCN1Cc1cn(-c2ccccc2)nc1-c1ccc2c(c1)OCO2` (stereo not drawn), for which the “hERG current change (%, negative = inhibition) at 10uM” value was -37.1%. The value for `CCc1ccc(S(=O)(=O)Nc2c(NC3CCCCC3)c3ccccc3oc2=O)cc1` was -3.7%; that for `O=C1OC(c2ccc(Cl)cc2)=C/C1=C/c1cccnc1` was 23.3%. With `Cc1ccc2c(c1)C1CN(C)CCC1N2C(=O)COc1ccc(N(C)C(=O)c2ccccc2)cc1` (stereo not drawn), the “hERG current change (%, negative = inhibition) at 10uM” value is -11.6%. Take `O=C(c1ccco1)N1CCN(Cc2nnc(-c3ccccc3)o2)CC1`: the “hERG current change (%, negative = inhibition) at 10uM” value was -55.5%. The value for `Cc1cc(N2CCOCC2)n2nc(C)c(-c3ccccc3)c2n1` was 9.17%. Take `CN(CC(=O)Nc1cccc(F)c1)C(=O)CCC1CCCCC1`: the “hERG current change (%, negative = inhibition) at 10uM” value is listed as 17.7%.

On to `CCCCNC(=O)c1ccc(CS(=O)(=O)c2cccc(C(F)(F)F)c2)o1`, for which the “hERG current change (%, negative = inhibition) at 10uM” value is -53.5%. Consider `O=C(NCc1ccccc1)c1onc(CSc2ccc(F)cc2)c1C(=O)NCc1ccccc1`, for which the “hERG current change (%, negative = inhibition) at 10uM” value is 1.49%. Take `Cc1ccc(NC(=O)CSc2nc(=O)n(CCCN3CCOCC3)c3c2CCCC3)cc1F`: the “hERG current change (%, negative = inhibition) at 10uM” value is listed as -50.2%.

Turning to `CCOc1cc(CNCCc2ccc(S(N)(=O)=O)cc2)ccc1OCc1ccc(Cl)cc1.Cl`, the “hERG current change (%, negative = inhibition) at 10uM” value was -18.5%.
